Source: PubChem BioAssay
Most compounds without a hit are left out; they make up all but 5.3% or so of the library.
TDP1 inh = qHTS Assay for Inhibitors of Tyrosyl-DNA Phosphodiesterase (TDP1) | Tyrosyl-DNA phosphodiesterase 1 (Homo sapiens), Q9NUW8 | recombinant TDP1, AlphaScreen DNA substrate cleavage | Potency, µM (top dose mostly 130 µM), hits mostly inhibitors | hit rate 0.28% among 350,000 | AID 485290, 2010; also: nearly all actives have a fitted effect of over 40% in size
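Here, a 5' biotin and 3' phosphotyrosine-FITC DNA oligonucleotide reports Tdp1 activity: intact substrate bridges AlphaScreen beads, while cleavage leaves a 3' phosphate and drops signal. All incubations at room temperature.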
BAZ2B block = qHTS Assay for Inhibitors of BAZ2B. hit rate 4.4% among 360,000. AlphaScreen BAZ2B-H3K14Ac peptide displacement. Potency, µM (doses to about 114 µM), hits mostly inhibitors; also: nearly all actives have a fitted effect of over 60% in size
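Compounds, titrated to a top concentration of 110 uM, were incubated 30 min at room temperature with preformed BAZ2B/acetyl-K14 H3 peptide complex (50 nM each). Proximity signal was measured by AlphaScreen after 20 min with beads.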
JMJD2A Tudor inh = qHTS Assay for Inhibitors of JMJD2A-Tudor Domain; Lysine-specific demethylase 4A (Homo sapiens), O75164; hit rate 4.4% among 390,000; Potency, µM (series often up to 114 µM), usual class: inhibitors; AlphaScreen JMJD2A-Tudor / H3K4me3 peptide binding; also: nearly all actives have a fitted effect of over 50% in size
Target sequence (O75164 whole entry, looked up, the tested form may be a part): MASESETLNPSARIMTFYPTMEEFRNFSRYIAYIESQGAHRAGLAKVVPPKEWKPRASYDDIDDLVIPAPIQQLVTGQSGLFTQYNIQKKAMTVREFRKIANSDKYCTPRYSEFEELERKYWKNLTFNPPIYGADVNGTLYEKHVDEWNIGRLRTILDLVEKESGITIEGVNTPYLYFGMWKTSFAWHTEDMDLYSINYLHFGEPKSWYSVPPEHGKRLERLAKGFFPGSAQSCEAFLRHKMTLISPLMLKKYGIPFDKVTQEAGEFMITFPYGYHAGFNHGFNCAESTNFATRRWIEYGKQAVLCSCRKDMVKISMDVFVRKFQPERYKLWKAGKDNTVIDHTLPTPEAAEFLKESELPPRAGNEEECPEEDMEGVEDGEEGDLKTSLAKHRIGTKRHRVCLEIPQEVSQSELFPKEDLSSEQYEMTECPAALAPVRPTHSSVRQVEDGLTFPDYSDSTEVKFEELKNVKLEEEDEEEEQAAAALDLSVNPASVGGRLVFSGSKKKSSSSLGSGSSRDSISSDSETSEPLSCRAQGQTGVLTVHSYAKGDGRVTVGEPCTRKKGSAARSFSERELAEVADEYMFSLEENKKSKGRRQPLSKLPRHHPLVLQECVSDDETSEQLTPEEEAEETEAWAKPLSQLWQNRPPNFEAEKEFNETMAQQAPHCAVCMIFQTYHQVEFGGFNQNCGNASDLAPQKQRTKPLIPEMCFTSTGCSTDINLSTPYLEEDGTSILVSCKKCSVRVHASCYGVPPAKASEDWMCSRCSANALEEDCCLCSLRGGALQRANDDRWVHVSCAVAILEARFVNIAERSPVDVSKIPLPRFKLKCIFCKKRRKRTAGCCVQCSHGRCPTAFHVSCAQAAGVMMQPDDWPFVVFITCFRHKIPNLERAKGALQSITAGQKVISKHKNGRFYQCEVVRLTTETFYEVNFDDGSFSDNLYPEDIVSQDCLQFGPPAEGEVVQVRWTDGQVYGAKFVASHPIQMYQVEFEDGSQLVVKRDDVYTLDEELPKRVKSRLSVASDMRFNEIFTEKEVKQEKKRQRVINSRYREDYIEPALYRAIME
CtBP-E1A blk = qHTS Assay for Inhibitors of the CtBP/E1A Interaction | CtBP / adenovirus E1A interaction (AlphaScreen) | AlphaScreen GST-E1A/His-CtBP binding, 1536-well; active compounds read low | activity change, % (concentration not given with the values) | hit rate 0.49% among 340,000 | AID 651724, 2012; in the data active = activity change below about -65%; inconclusive = mostly about -30% to -63%
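AlphaScreen with 125 nM GST-E1A and 125 nM His-CtBP (5X stocks) in Tris pH 8.0, 300 mM NaCl, BSA, Tween 20, TCEP. Compounds preincubated 2 h at 37 deg C, then glutathione donor/nickel acceptor beads added for 1 h at 37 deg C in dark.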
HP1b binding inh = HTS for Inhibitors of HP1-beta Chromodomain Interactions with Methylated Histone Tails. AID 540317, 2011. Chromobox protein homolog 1 (Homo sapiens), P83916. AlphaScreen HP1-beta / biotin-H3K9me3 peptide binding. hit rate 0.56% among 390,000. Potency, µM (top dose mostly 114 µM), usual class: inhibitors; also: nearly all actives have a fitted effect of over 70% in size
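AlphaScreen: HP1-beta (50 nM) preformed 30 min with biotin-H3(1-18)K9me3 peptide (50 nM) in PBS pH 7.4, 0.01% Tween-20. Compound added for 30 min at RT, then streptavidin donor/nickel chelate acceptor beads (10 ug/mL) for 30 min.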
Six1-Eya2 blk = qHTS Assay for Inhibitors of the Six1/Eya2 Interaction | activity change, % (concentration not given with the values) | AlphaScreen GST-Six1/His-Eya2 binding, biochemical; active compounds read low | hit rate 0.56% among 360,000; in the data active = activity change below about -65%; inconclusive = mostly about -30% to -63%
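Homogeneous AlphaScreen proximity assay pairing GST-Six1 with His-tagged Eya2 (added as 5X mix: 250 nM and 500 nM) in 50 mM Tris pH 8.0, 300 mM NaCl, 1 mM TCEP. Glutathione donor and nickel acceptor beads; 1 h, 37 °C, dark.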
A number is an active result; n = inactive; u = inconclusive; x = no result given. Unless noted, calls follow the shape of the dose curve; as a rule, active = well fitted inhibition curve with a large enough effect; inconclusive = small, poorly fitted or top-dose-only effect; inactive = no such curve, though single readings can be large or run the other way.

SMILES	TDP1 inh	BAZ2B block	JMJD2A Tudor inh	CtBP-E1A blk	HP1b binding inh	Six1-Eya2 blk
COc1ccc(-c2nc3scc(CCNS(=O)(=O)c4ccc(F)cc4F)n3n2)cc1OC	n	n	n	x	n	x
CCOC(=O)c1c(C)[nH]c(C)c1S(=O)(=O)N1CCCC(C(=O)Nc2ccc(C)c(N(C)C)c2)C1 (stereo unspecified)	n	u	n	x	n	x
CN(C)c1cc2c3ccccc3n(C)c2cc1N	x	x	32µM	n	45µM	n
C[n+]1ccc(/C=C/c2ccc(Br)cc2)cc1	n	56µM	n	n	n	n
COc1ccc(CN(C)CCc2ccccn2)cc1OC	n	31.6µM	35.5µM	n	n	n
COc1ccc(-c2nnc(NC(=O)C3=COCCO3)o2)cc1	n	28µM	n	n	n	n
COc1ccc(S(=O)(=O)N2CCN(Cc3ccccc3)CC2)cc1	n	n	n	n	n	n
CCc1nn(CC(=O)NCc2ccco2)c(=O)c2cc3c(OC)cccc3n12	n	n	n	x	n	x
CCN(Cc1ccccc1)c1ccc(N=Nc2nn(C)c(C)c2[N+](=O)[O-])cc1	n	8.91µM	6.31µM	-67.6	u	-70.4
O=C(CSc1nc(-c2ccccc2)nc2cc(=O)[nH]n12)Nc1ccccc1	n	n	56.2µM	x	n	x
O=S(=O)(c1ccccc1)N1N=C(c2ccc(Br)cc2)CC1c1ccco1 (stereo unspecified)	n	n	16µM	n	n	n
CCc1cc2c3c(c1)C(C)CC(C)(C)N3C(=O)/C2=C1\SC(=O)NC1=O (stereo unspecified)	n	u	50.1µM	n	u	n
O=C(COC(=O)c1ccccn1)Nc1ccccc1OC(F)F	n	50.1µM	56.2µM	n	n	n
O=C(NCc1nnc(-c2nc3ccccc3[nH]2)o1)C1CCCCC1	n	x	n	x	x	x
C(=C\c1nc(-c2ccccc2)oc1Nc1ccc2ccccc2c1)/c1ccccc1	n	x	x	x	x	x
CCOC(=O)/C(N=Nc1c(C)n(C)n(-c2ccccc2)c1=O)=C(/O)c1ccccc1	n	u	n	n	n	n
O=C(Nc1cc(S(=O)(=O)N2CCOCC2)ccc1N1CCCCC1)c1ccccc1	n	n	n	n	n	n
Cn1c(/C=N/Nc2nc3ccccc3[nH]2)nc2ccccc21	n	32µM	u	n	n	n
CC(C)c1ccccc1OCC(O)CN1CCN(S(=O)(=O)c2ccc([N+](=O)[O-])cc2)CC1 (stereo unspecified)	x	39.8µM	20µM	n	u	u
O=C(CCNc1ccc(Cc2ccncc2)cc1)c1cccc([N+](=O)[O-])c1	n	25µM	45µM	n	u	n
O=C(CSc1nnc(-c2ccccc2F)o1)N1CCc2ccccc21	n	n	n	x	n	x
CC(=O)Nc1ccc(/C=C2\Sc3ccccc3C2=O)cc1	n	u	n	n	n	n
C=CCNC(=O)c1scc2c1CCCC2	n	n	n	n	n	n
S=c1[nH]nc(-c2ccccc2Cl)n1/N=C/C=C/c1ccco1	n	u	16µM	n	n	n
CN(Cc1ncc[nH]1)Cc1cn(-c2ccccc2)nc1-c1ccc2c(c1)OCO2	x	u	n	n	n	n
SMILES	TDP1 inh	BAZ2B block	JMJD2A Tudor inh	CtBP-E1A blk	HP1b binding inh	Six1-Eya2 blk
Cc1cc2c(cc1S(=O)(=O)N(C)CC(=O)Nc1cccc(C#N)c1)OCC(=O)N2	n	n	n	x	n	x
COc1ccc(Br)cc1CNC(=O)C1CCCN(S(C)(=O)=O)C1 (stereo unspecified)	n	n	n	n	n	n
O=C(c1ccco1)N1CCN(Cc2nc3cc(Cl)ccc3c(=O)[nH]2)CC1	n	n	14µM	n	n	n
O=C(Nc1nnc(C2=COCCO2)o1)c1ccc(F)cc1	n	22µM	56µM	u	n	u
N#CC(c1ccccc1)c1ccc2c(C(F)(F)F)cc(C(F)(F)F)nc2n1 (stereo unspecified)	n	10µM	45µM	-66	14µM	-75
CCc1ccc(CN(C(=O)c2ccc(OC)cc2)C2CCS(=O)(=O)C2)cc1 (stereo unspecified)	n	n	n	x	n	x
CC(C)(C)C(=O)Nc1ccccc1C(=O)NCCCn1ccnc1	n	18µM	50µM	n	n	u
CCc1ccc(-c2nn(CC(=O)NC3CCCCC3)c3c2cnc2ccc(OC)cc23)cc1	n	n	n	x	n	x
O=C(CCc1ccccc1)NC1CC(=O)N(c2ccccc2)C1 (stereo unspecified)	n	n	n	x	n	x
Cc1ccc(NC(=O)CN2C(=O)CSc3ccc(S(=O)(=O)N4CCCC4)cc32)cc1F	n	n	n	x	n	x
CCOc1ccccc1NC(=O)NCc1noc2ccc(C)cc12	n	u	n	x	n	x
CCOc1ccc(C(=O)N2CCN(c3ncccn3)CC2)cc1	x	x	n	x	n	n
CC1=C(C(=O)O)N2C(=O)[C@@H](NC(=O)C(N)c3ccccc3)[C@H]2SC1 (stereo partly specified)	n	x	x	x	x	x
COc1ccc(NC(=O)/C(C#N)=C\c2ccc(-c3cc(C(=O)O)ccc3C)o2)cc1	x	56µM	u	u	n	u
CCc1oc(C(=O)O)cc1COC	56.2µM	u	u	n	n	n
O=S(=O)(c1ccc2c(c1)OCCO2)N1CCN(S(=O)(=O)c2ccc(Br)cc2F)CC1	x	x	n	x	x	x
S=C(NCCc1ccccc1)N1CCN(Cc2ccccc2)CC1	n	56µM	4.5µM	n	u	u
CC(=O)c1ccc(NC(=O)c2cc(=O)[nH]c3ccccc23)cc1	x	n	n	n	n	n
CCCCN(CCCC)S(=O)(=O)c1ccc(SCC(=O)OCC)c([N+](=O)[O-])c1	n	n	u	n	79µM	n
O=C(Nc1cccc(Br)c1)Nc1nc2c(s1)CCCCCC2	n	n	n	x	n	x
COc1ccccc1-n1cc(-c2ccccc2)[nH]c1=S	x	u	u	x	n	n
CCN1CCN(C2=C(NS(=O)(=O)c3ccc(C)cc3)C(=O)c3ccccc3C2=O)CC1	n	u	n	n	n	n
CC1CCCC2(C1)NC(=S)c1c(sc3c1CCCC3)N2 (stereo unspecified)	n	u	79.4µM	n	u	n
CCOC(=O)C1CCCN(CCc2ccccc2)C1 (stereo unspecified)	x	u	25µM	n	n	n
CCN(Cc1ccccc1)C(=O)C1CCN(Cc2ccc(SC)cc2)CC1	n	n	20µM	n	u	n
Cc1cccc(N2CCN(C(=O)Nc3ccc(F)cc3)CC2C)c1 (stereo unspecified)	n	n	n	x	n	x
